This is a sample that favours compounds with a hit; in the whole collection about 10% have one here.
NS1 inh = qHTS Assay for Inhibitors of Influenza NS1 Protein Function; Potency, µM (titrated, usually from 46.1 µM), inactives show at the highest dose activity, positive = more growth; 0.4% of 270,000 active; further: actives are rising curves; nearly all actives have a fitted effect of over 50% in size
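S. cerevisiae expressing influenza A NS1, grown in glucose, washed, then diluted 1:100 into pH 6.0 -URA galactose medium with 23 nl compound. Growth recovery read as OD600; NS1-free strain serves as control.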
SARS PLP yeast = qHTS of Yeast-based Assay for SARS-CoV PLP | S. cerevisiae expressing SARS-CoV PLpro, growth rescue | Potency, µM (doses to about 32.9 µM), without a hit: at the highest dose activity, positive = growth rescue, actives largely listed as activators | 0.19% of 330,000 active; further: 0% is about no effect; nearly all actives have a fitted effect of over 55% in size
Pf growth 96h = Primary qHTS for delayed death inhibitors of the malarial parasite plastid, 96 hour incubation | 6.9% of 320,000 active | P. falciparum luciferase reporter growth, 96 h | AID 504834, 2011 | Potency, µM (titrated, usually from 28.7 µM), without a hit: at the highest dose activity change, negative = inhibition, most hits filed as inhibitors; active means well fitted inhibition curve with a large enough effect; inconclusive means small, poorly fitted or top-dose-only effect, or another doubt; inactive means no such curve, though single readings can be large or run the other way; further: on the % scale 0 is the no-effect control and ±100 the full control effect
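Plates of compound plus infected erythrocytes (2% hematocrit, 0.05% parasitemia final) incubate 96 hours, 37 C, 5% CO2. Detection reagent added; reduced luminescence from the parasites' luciferase reporter flags inhibition.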
Pf growth 48h = Primary qHTS for delayed death inhibitors of the malarial parasite plastid, 48 hour incubation. 5.9% of 310,000 active. Potency, µM (doses to about 28.7 µM), for inactives: at the highest dose activity change, negative = inhibition, most hits filed as inhibitors. P. falciparum luciferase growth in erythrocytes, 48 h; active means well fitted inhibition curve with a large enough effect; inconclusive means small, poorly fitted or top-dose-only effect, or another doubt; inactive means no such curve, though single readings can be large or run the other way; further: on the % scale 0 is the no-effect control and ±100 the full control effect
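Luciferase-expressing parasites in RBCs, 2% Hct / 0.1% parasitemia final; RPMI 1640 + 0.5% Albumax; 37 C, 5% CO2, one generation; luminescence read-out, lower signal = inhibition.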
* hit, by the source's call; u = inconclusive; x = no result shown; ! = a repeat was not active; [ ] = dose if it differs, or a comment. Unless noted, the call rests on the fitted dose curve. Potency means the concentration at half of the fitted maximal effect.

SMILES | NS1 inh | SARS PLP yeast | Pf growth 96h | Pf growth 48h
COc1cccc(NC(=O)CN(C)C(=O)C(C)Sc2ccccc2)c1 (stereo unspecified) | x | 0.5% | -7.8% | u
Cc1cc(NCc2ccco2)nc2cc(O)ccc12 | -3.6% | 18.1% | 5.22µM* | 3.29µM*
CN(Cc1cn(C)c2ccccc12)C(=S)Nc1cc(F)cc(F)c1 | -5.5% | 9.6% | -11.3% | 11.7µM*
CN(C)CCCc1c2ccccc2nc2ccc(Cl)cc12 | -10.3% | x | x | x
COc1ccc(/C=C/CN2CCC(Oc3ccc(C(=O)N4CCCCC4)cc3)CC2)cc1 | -4.1% | -5.8% | u | u
CCOc1ccc(S(=O)(=O)N2CCC(C(=O)NCc3ccco3)CC2)cc1 | -0.1% | -1.3% | 56.1% | 9.28µM*
CC(C)NC(=S)NC(=O)c1ccc(Cl)cc1Cl | 0.7% | 7.94µM* | 49.5% | -1.5%
Fc1ccc(CN2CC[C@H]3C=CCc4cccc(c43)C2)cc1 | x | 0.7% | u | 10.4µM*
O=C(CSc1nnc(C2CC2)n1C1CC1)c1cc(F)ccc1F | x | 1.3% | -3.0% | u
O=C1c2cccnc2C(=O)N1Cc1ccc(Cl)cc1 | -21.5% | -0.5% | 1.65µM* | 0.8%
CCCCN(C(=O)Cc1ccc(S(=O)(=O)N2CCOCC2)s1)c1ccccc1 | x | 1.1% | 11.7µM* | u
CCC(C)(C)NC(=O)C(c1ccc(F)cc1)N(CCOC)C(=O)CCC(=O)Nc1nccs1 (stereo unspecified) | 15.1% | -0.4% | -9.4% | -12.4%
COc1ccc(NC(=O)c2ccc(Cl)c(S(=O)(=O)NCC3CCCO3)c2)c(OC)c1 (stereo unspecified) | 16.0% | 6.4% | 11.7µM* | u
O=C(Nc1cccc(C(=O)O)c1)Nc1ccc2c(c1)OCO2 | u | -3.3% | -26.2% | 231.0%
C/C(=N\Nc1ccc(C(=O)O)cc1)c1ccc2c(c1)Nc1ccccc1S2 | 1.4% | -3.5% | u | u
Cc1ccc(N2CC(NC(=O)C(=O)c3c[nH]c4ccccc34)CC2=O)cc1C (stereo unspecified) | x | -1.0% | 15.1% | 13.2%
Cc1ccc(CNC(=O)c2ccc(N3CCC4(CC3)CC(c3ccccc3)=NO4)c(NC(=O)c3c(Cl)cccc3Cl)c2)cc1 | x | -7.6% | u | -28.8%
CCCCCC(=O)NNC1CC(=O)N(c2ccccc2)C1=O (stereo unspecified) | -1.5% | 0.1% | 59.9% | -11.5%
O=C(CC(CC(=O)c1ccccc1)c1ccccc1)c1ccccc1 | -7.0% | -1.0% | 1.0% | -7.7%
Cc1cc(NC(=O)c2cc(-c3ccc(C)s3)nc3ccccc23)no1 | 6.5% | -1.8% | 11.7µM* | x
CCC(=O)c1ccc(O)cc1 | -12.4% | -3.3% | 15.1µM*! | 4.5%
O=C(CN(C(=O)c1ccc(Cl)cc1)C1CCCCC1)Nc1ccc(Cl)c([N+](=O)[O-])c1 | 0.3% | -1.9% | 9.28µM* | u
O=C1CCC(C(=O)N2CCCC(Nc3ccc(F)cc3)C2)=NN1 (stereo unspecified) | 3.3% | -1.0% | 6.8% | 17.4%
OCCC1CN(C2CCSCC2)CCN1C1CCCC1 (stereo unspecified) | 3.4% | -0.3% | -12.5% | -4.3%
NNC(=O)CCc1ccc2ccc3ccccc3c2c1 | 14.6% | x | x | x
SMILES | NS1 inh | SARS PLP yeast | Pf growth 96h | Pf growth 48h
CSc1ccccc1NC(=O)CN(C)C(=O)c1ccc(-n2cccn2)cc1 | x | -7.1% | -7.3% | 1.1%
COc1ccc2c(CC(=O)NC(Cc3ccc(Cl)cc3)C(=O)O)cc(=O)oc2c1C (stereo unspecified) | 2.2% | -0.8% | u | u
COC(=O)[C@@H]1CC[C@H](C)[C@@H](c2ccc(C)cc2)N1C(=O)c1ccc(/C=N/O[C@@H](C)c2cn([C@H](CO)Cc3ccccc3)nn2)cc1 | 28.6% | 6.4% | 4.65µM* | 3.7µM*
CN(CCOc1ccccc1)C(=O)c1cc(S(=O)(=O)N2CCCCC2)ccc1Cl | x | 0.3% | u | 1.8%
C[C@@H]1CC=C[C@H]2[C@H]1C(=O)N(Cc1ccccc1)[C@H]2c1ccc(F)c(-c2ccc(N(C)C)cc2)c1 | u | -2.8% | 11.7µM* | u
COCCCn1cc(C(=O)c2cc(Br)ccc2O)cc(C#N)c1=O | x | 0.0% | 9.28µM* | u
C=CCN(CC=C)C(=O)C1CCN(S(=O)(=O)c2ccc(N3CCCC3=O)cc2)CC1 | -8.4% | 0.0% | 7.38µM* | -18.7%
CCCN(CC(=O)Nc1ccccc1C)C(=O)c1nn(CC)c(=O)c2ccccc12 | x | -2.0% | u | u
O=C(CCNC(=O)C1CCN(S(=O)(=O)c2ccc(F)cc2)CC1)NCc1ccccc1Cl | -4.1% | 6.7% | 3.6% | 6.3%
O=S1(=O)N=C(N(Cc2cccs2)c2ccc(O)cc2)c2ccccc21 | 2.2% | -0.1% | 9.6% | -4.8%
CC1=CC(C)(C)N2C(=O)C3(NCCc4c3[nH]c3ccccc43)c3cc(C)cc1c32 (stereo unspecified) | -5.4% | -0.7% | u | u
COc1ccccc1CNC(=O)COC(=O)C1CCN(c2ccc(C(F)(F)F)cn2)CC1 | x | -8.0% | 43.5% | 10.9%
O=C(CSc1nc2ccccc2c(=O)[nH]1)Nc1ccc(S(=O)(=O)N2CCCC2)cc1 | -8.1% | -3.0% | 2.33µM* | -16.3%
CC(C)(C)c1ccc(OCCC(=O)Nc2cccc(S(=O)(=O)N3CCCC3)c2)cc1 | x | 2.9% | u | 10.4µM*
CCS(=O)(=O)c1nc2ccccc2n1Cc1ccccc1Cl | -34.2% | 2.5% | 10.4µM* | u
Cc1cccc(NC(=O)CNC(=O)COc2cccnc2[N+](=O)[O-])c1C | x | -11.7% | 3.5% | -6.7%
O=C(/C=C/c1ccco1)Nc1ccccc1N1CCCC1 | x | -1.9% | u | 23.7%[5.75 µM]
CCNC(=O)Cn1c(=O)c2c(ncn2Cc2ccccc2)n(Cc2ccccc2)c1=O | 1.7% | u | 1.04µM* | u
CN(C)c1ccc(N2CN=C3SCC(=O)N3C2)cc1 | 3.7% | -10.8% | u | 1.47µM*
COc1ccc(F)cc1CN1CCN(CC(=O)Nc2ccccc2C(=O)NC2CC2)CC1 | x | 0.6% | u | u
O=C(O)c1ccc(S(=O)(=O)c2ccc3c(c2)C(=O)N(c2ccc(O)cc2)C3=O)cc1 | -1.6% | -1.1% | 13.1% | -2.8%
COCCn1nnnc1C(c1cc2cc(OC)ccc2[nH]c1=O)N1CCC(Cc2ccccc2)CC1 (stereo unspecified) | -45.8% | -2.2% | -4.8% | 11.7µM*
O=C(Cc1ccc(F)cc1)Nc1ccccc1N1CCCC1 | -4.3% | 1.4% | -13.0% | -16.8%
O=C(/C=C/c1cccc([N+](=O)[O-])c1)NCCSCc1ccccc1Cl | -46.4% | -40.9% | 2.94µM* | -0.4%
CC(=O)c1ccc(-c2cc([C@H]3[C@H]4C=CC[C@@H](C)[C@@H]4C(=O)N3Cc3ccccc3)ccc2F)cc1 | 11.9% | -1.5% | u | 11.7µM*
CC(C)CCC(CCNCc1ccccn1)c1ccc2c(c1)OCO2 (stereo unspecified) | 1.9% | -0.4% | 10.4µM* | u
O=C(CCc1nnc2ccc(N3CCC4(CC3)OCCO4)nn12)Nc1ccc(F)cc1 | -14.2% | -0.3% | 13.6% | -2.9%
O=C(/C=C/c1ccccc1)NC(=O)c1ccccc1O | -38.1% | -6.1% | 1.65µM* | 1.31µM*
CN(Cc1cccc(Cl)c1Cl)C(=O)c1ccc(NC(=O)CC#N)cc1 | 20.2% | 15.1% | 14.7µM* | -26.5%
